PubChem BioAssay (NCI)
This is part of a sample that, as a whole, favours compounds with a hit. Of some 79,000 tested, about 15% had one in any assay. Activity calls are given as the source filed them. Cut-off read from the data, not from the text of the source: active = growth inhibition above about 70%; inactive = the rest.

Assays:
[1] = NCI Yeast Anticancer Drug Screen. Data for the rad50 strain (AID 155);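 note: 0% = growth of vehicle-only cultures of the same strain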; conditions: S. cerevisiae rad50 strain growth inhibition; at 50.0 µM; stronger effect = higher value
How it was run: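 Readout: growth inhibition relative to vehicle-treated cultures. Compound exposure was carried out in a genetically defined yeast strain deficient in DNA damage repair.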

[2] = NCI Yeast Anticancer Drug Screen. Data for the mec2-1 strain (AID 157); conditions: S. cerevisiae mec2-1 strain, at 50.0 µM, stronger effect = higher value
How it was run: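 Readout is yeast growth inhibition, normalised to vehicle-treated controls, in the mec2-1 strain exposed to compound.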

[3] = NCI Yeast Anticancer Drug Screen. Data for the sgs1 mgt1 strain (AID 161);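 note: 0% = growth of cultures given vehicle only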; conditions: S. cerevisiae sgs1 mgt1 strain, at 50.0 µM, stronger effect = higher value
How it was run: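 Compounds are added to genetically altered yeast, and growth is compared with cultures given vehicle alone to give percent inhibition.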

[4] = NCI Yeast Anticancer Drug Screen. Data for the cln2 rad14 strain (AID 165);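 note: 0% = growth equal to vehicle treated cultures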; conditions: S. cerevisiae cln2 rad14 strain, at 50.0 µM, stronger effect = higher value
How it was run: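 Relative to vehicle controls, growth inhibition of compound-treated cln2 rad14 yeast was recorded.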

[5] = NCI Yeast Anticancer Drug Screen. Data for the bub3 strain (AID 167); conditions: S. cerevisiae bub3 mutant strain, at 50.0 µM, stronger effect = higher value
How it was run: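 Readout: yeast growth inhibition, expressed relative to vehicle-only wells. The test organism is a mutant strain from a panel with lesions in DNA repair or checkpoint genes.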

[6] = NCI Yeast Anticancer Drug Screen. Data for the mlh1 rad18 strain (AID 175); conditions: S. cerevisiae mlh1 rad18 strain growth inhibition; at 50.0 µM; stronger effect = higher value
How it was run: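 Test agents were incubated with a yeast strain of defined genotype (DNA damage repair defect). Inhibition of growth was derived by comparison with vehicle-exposed cultures.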

Measured: growth inhibition

C=CCO[Si](OCC=C)(OCC=C)OCC=C
inactive: [1] 0.85% | [2] -19% | [3] -6.2% | [4] 13.9% | [5] 9.6% | [6] 3.9%

CC(C)[C@@]12O[C@@H]1CC13OC1[C@@H](O)CC[C@@]32O (stereo not given in full)
inactive: [1] -16.6% | [2] -1.05% | [3] -2.8% | [4] -27.9% | [5] -6.25% | [6] -20.8%

COc1ccc(N=C2C(=Nc3ccc(OC)cc3)N(c3ccc(OC)cc3)C(=S)N2C)cc1
inactive: [1] 19% | [2] -7.1% | [3] -39% | [4] -12% | [5] -7.65% | [6] 13.5%

CC(C)(C)NC1=NCCNC(c2ccccc2)=C1
inactive: [1] -33.5% | [2] -52.2% | [3] -19.4% | [4] -4.65% | [5] -30.8% | [6] -23.9%

O=C(O)c1c[nH]c2c(ccc3[nH]cc(C(=O)O)c(=O)c32)c1=O
inactive: [1] -14.1% | [2] -36.4% | [3] -33.2% | [4] -32.2% | [5] -40.7% | [6] -13.6%

CCOc1cc2c(cc1C(C)c1ccc(OCc3ccccc3)c(OC)c1)OCO2 (stereo not given)
inactive: [1] 18.8% | [2] -6.7% | [3] -5.35% | [4] 11.7% | [5] -2.05% | [6] 1.75%

Cc1nc(C(=O)O)c2ccccc2n1
inactive: [1] -2.8% | [2] 2.45% | [3] -8.05% | [4] 3.6% | [5] -9.65% | [6] 4.6%

O=C1CSC(=S)N1.[Cu+2]
inactive: [1] -7.9% | [2] -9.5% | [3] 7.7% | [4] -7.65% | [5] -4.5% | [6] 4.3%

C=CCc1cccc(CC=C)c1OCCN(CC)CC
inactive: [1] 13.4% | [2] 17.1% | [3] 17.6% | [4] 10.2% | [5] 7.3% | [6] 16.8%

O=c1[nH]c2cc3[nH]c(=O)c(=O)[nH]c3cc2[nH]c1=O
inactive: [1] -21.8% | [2] -16.6% | [3] -6.7% | [4] 8.85% | [5] -5.7% | [6] -17.2%

CC(C)/C(=N\N=C(\c1ccccc1)C(C)C)c1ccccc1
inactive: [1] -2.6% | [2] 25.5% | [3] 3% | [4] -7.7% | [5] 16.3% | [6] 18.1%

CC1(C)C(=O)/C=C\C(=O)C(C)(C)C(=O)/C=C\C(=O)C(C)(C)C(=O)/C=C\C(=O)C(C)(C)C(=O)/C=C\C1=O
inactive: [1] 12.1% | [2] 0.25% | [3] -9.05% | [4] 10.5% | [5] -13.2% | [6] 12.7%

COc1ccc(C2C3=C(CCCC3=O)OC3=C2C(=O)CCC3)cc1
inactive: [1] -6.85% | [2] 1.4% | [3] -16.2% | [4] -17.2% | [5] 9.65% | [6] 12.7%

COc1ccc(C)c(CN(C)C)c1
inactive: [1] 7.85% | [2] -7.7% | [3] 8.35% | [4] 5.25% | [5] -1.2% | [6] 23.6%

CC(=O)OCCS(=O)Cc1ccccc1 (stereo not given)
inactive: [1] -36.9% | [2] -16.5% | [3] -9.05% | [4] -41.4% | [5] 3.6% | [6] 3.15%

COc1ccc(/C=N/NC(=O)c2ccccc2NC(=O)c2ccccc2Cl)cc1
inactive: [1] 17.4% | [2] -25.1% | [3] 29.1% | [4] -13.7% | [5] 7.25% | [6] 24.7%

Cc1cc(N)ccc1[N+](=O)[O-]
inactive: [1] 2.2% | [2] 31% | [3] 9% | [4] -29.1% | [5] 11.7% | [6] 1.75%

CN(C1CCCCC1)S(=O)(=O)c1ccc(N)cc1
inactive: [1] 7.65% | [2] -3.35% | [3] 12% | [4] 11.4% | [5] 5.25% | [6] 24.5%

CCOC1=C2C(C)(CCC3[C@@]4(C)C=CC(=O)C(C)(C)C4CC(O)[C@@]23C)C(c2ccoc2)C1=O (stereo not given in full)
inactive: [1] 54% | [2] 31% | [3] 45.5% | [4] 45.3% | [5] 20.1% | [6] 30.8%

COc1ccc(C(NC(N)=O)c2cc3c(cc2OC(C)=O)OCO3)c(OC)c1 (stereo not given)
inactive: [1] 10.8% | [2] 4.65% | [3] -2.45% | [4] 22.4% | [5] -3.25% | [6] 16.3%

O=[N+]([O-])c1ccc(OS(=O)(=O)c2ccccc2)cc1
inactive: [1] -3.25% | [2] 7.9% | [3] -5.35% | [4] -3.95% | [5] 4.05% | [6] 9.65%

N#Cc1ccccc1NC(=O)C(=O)C(C(=O)c1ccccc1F)C1OC(=O)c2ccccc21 (stereo not given)
inactive: [1] -1.1% | [2] -10.8% | [3] -5.25% | [4] -5.5% | [5] -16.2% | [6] -2.4%

O=C1c2cc(CCl)sc2C(=O)c2ccsc21
active: [1] 88.9% | [2] 89.3% | [3] 89.5% | [4] 89.8% | [5] 87.6% | [6] 83.2%

CCN(CC)CCCN1CC(=O)N2CCCCN2C(=O)C1
inactive: [1] 28.8% | [2] -3.6% | [3] 13.4% | [4] 6.15% | [5] 3.05% | [6] 8.9%

O=[N+]([O-])c1ccc(Oc2c3ccccc3nc3ccccc23)cc1
inactive: [1] 11.3% | [2] -3.7% | [3] 19.6% | [4] -1.8% | [5] -1.4% | [6] 14.4%

COc1ccc2nc3cc(Cl)ccc3c(Sc3ccc(NC(C)=O)cc3)c2c1
inactive: [1] 22.1% | [2] -5% | [3] -2.5% | [4] 11.3% | [5] 11.3% | [6] 9.1%

CCCCCCCCCCCC(=O)OCCSC#N
inactive: [1] -7.45% | [2] 0.1% | [3] -2% | [4] -21.4% | [5] -0.2% | [6] 0.05%

N#CCCN(N)S(=O)(=O)c1ccccc1
inactive: [1] 3.7% | [2] 7.65% | [3] 0% | [4] -34.7% | [5] 2.85% | [6] -0.2%

CC(=O)OC1CCCC2CCCC21 (stereo not given)
inactive: [1] 0.2% | [2] 5.2% | [3] 1.25% | [4] -5.7% | [5] -2.35% | [6] -3.75%

O=C(Nc1ccc(Cl)cc1)OCCN(CCOC(=O)Nc1ccc(Cl)cc1)C(=O)Nc1ccc(Cl)cc1
inactive: [1] 19.3% | [2] -19.1% | [3] 1.65% | [4] -3.25% | [5] -7.8% | [6] 9.15%

CC1=CCCCC1O (stereo not given)
inactive: [1] -7.15% | [2] 10.6% | [3] -6.7% | [4] 4.55% | [5] 14.1% | [6] -0.6%

CCN(CC)CCOC(=O)c1ccc(N=Nc2cc(C(=O)O)ccc2O)cc1
inactive: [1] 14.8% | [2] -6.3% | [3] 4.1% | [4] -6.55% | [5] -0.8% | [6] -12.5%

O=C(O)C1CCC(=O)N1Cc1csc(-c2ccccc2)n1 (stereo not given)
inactive: [1] -23.8% | [2] -19.6% | [3] -1.45% | [4] -19.6% | [5] -7.15% | [6] 2.7%

CSC(C1c2ccccc2N(C)C2=NC(=O)N(C)C(=O)C21Cl)S(=O)(=O)c1ccc(C)cc1 (stereo not given)
inactive: [1] 50.2% | [2] 12.2% | [3] 27.4% | [4] 35.7% | [5] 45.4% | [6] 51.3%

CC(C)Cc1ccc(NC2=C(Cl)C(=O)c3ccccc3C2=O)cc1
inactive: [1] 19.3% | [2] 19.7% | [3] 13.7% | [4] 25.1% | [5] 15.1% | [6] 28.1%

CCOC(=O)NNC(=O)C1CSC(c2ccccc2)N1C(C)=O (stereo not given)
inactive: [1] -52.5% | [2] -13.4% | [3] -27.1% | [4] 10.5% | [5] 1.85% | [6] -22.3%

c1ccc(Oc2ccccc2-c2ccccc2)cc1
inactive: [1] 6.1% | [2] -26.1% | [3] -0.7% | [4] -0.65% | [5] -23.1% | [6] 15.9%

CCCCSc1nc2ccc([N+](=O)[O-])cc2s1
inactive: [1] 40.6% | [2] -4.2% | [3] 37.5% | [4] 2.1% | [5] 4.45% | [6] 12.9%

CC(O)/C=C/c1ccccc1O (stereo not given)
inactive: [1] 2.05% | [2] 2.85% | [3] -13.9% | [4] -41.5% | [5] -5.65% | [6] -13.6%

O=C(Nc1ccc2c(c1)Cc1cccc(F)c1-2)C(F)(F)F
inactive: [1] 4.7% | [2] -1.45% | [3] 2.9% | [4] -1.5% | [5] 36.7% | [6] 7.3%
